# SMARCA2 act = SMARCA2 (BRM) function activators, primary screen, cell-based, luminescence, high throughput; MG213 cells, MMTV-luciferase reporter, dexamethasone, overnight; AID 652017, 2013; hit rate 1% among 370,000; activation, % at 9.1 µM; in the data active means activation above about 7.8%
# JMJD2C inh = inhibitors of GASC-1 histone demethylase, primary screen, biochemical, fluorescence, DELFIA europium; inhibition, % at 2.35 µM; GST-JMJD2C(1-420) H3K9me3 demethylation; hit rate 0.069% among 330,000; Lysine-specific demethylase 4C (Homo sapiens), Q9H3R0;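 active means more than half of a compound's replicate wells show inhibition beyond 50%, single wells judged on their own value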;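 further: signal counts dimethyl H3K9 product captured on neutravidin plate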
# Target sequence (Q9H3R0 1-420 limits assumed): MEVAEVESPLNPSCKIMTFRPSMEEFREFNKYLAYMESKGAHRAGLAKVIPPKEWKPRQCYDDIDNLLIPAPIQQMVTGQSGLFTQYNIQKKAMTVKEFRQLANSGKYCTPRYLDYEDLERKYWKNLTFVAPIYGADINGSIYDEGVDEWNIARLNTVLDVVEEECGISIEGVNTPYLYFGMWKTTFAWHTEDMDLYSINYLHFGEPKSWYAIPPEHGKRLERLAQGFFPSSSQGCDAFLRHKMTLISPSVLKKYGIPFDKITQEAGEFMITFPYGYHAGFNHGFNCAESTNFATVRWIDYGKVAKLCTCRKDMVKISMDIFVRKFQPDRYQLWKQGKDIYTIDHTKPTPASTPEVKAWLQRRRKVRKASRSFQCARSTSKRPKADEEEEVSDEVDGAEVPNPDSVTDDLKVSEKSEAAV
# ALR H2O2 inh = inhibitors of human ALR sulfhydryl oxidase, primary screen, biochemical, H2O2 detection, HRP-luminol luminescence, single point | FAD-linked sulfhydryl oxidase ALR (Homo sapiens), P55789 | purified ALR, DTT oxidation | inhibition, % (no concentration beside the values) | hit rate 3.8% among 290,000 | AID 485317, 2010;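 active means mean replicate inhibition above about 79%, with every replicate also reaching it, limit read from the data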
# Target sequence (P55789 whole entry, looked up): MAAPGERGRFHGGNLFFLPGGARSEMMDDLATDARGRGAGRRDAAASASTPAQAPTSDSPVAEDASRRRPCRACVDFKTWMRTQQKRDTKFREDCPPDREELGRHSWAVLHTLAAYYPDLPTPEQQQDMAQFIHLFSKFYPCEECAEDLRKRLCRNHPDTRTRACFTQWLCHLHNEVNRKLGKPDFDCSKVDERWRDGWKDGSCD
# Granule exo inh = LAMP-1 surface exposure blockers, TALL-104 cells – cell-based, flow cytometry, MLPCN library, primary screen. hit rate 0.66% among 360,000. AID 651702, 2012. TALL-104 LAMP-1 surface exposure; cells stimulated with thapsigargin and PMA. inhibition, % at 10 µM;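 active means inhibition above about 55%, limit read from the data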
# PfM18AAP inh = PfM18AAP inhibitors, malaria aminopeptidase, primary screen, biochemical, QFRET, recombinant enzyme; M18 aspartyl aminopeptidase (Plasmodium falciparum 3D7); H-Glu-NHMec fluorogenic cleavage; inhibition, % at 7.35 µM; hit rate 1.2% among 290,000; AID 1822, 2009;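 active means inhibition above the campaign mean inhibition over all tested compounds plus 3 SD, cut at about 28% in these data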
# MIN6 prolif = inducers of MIN6 beta-cell proliferation, primary screen, ATP luminescence, uHTS. AID 2380, 2010. proliferation, % at 10 µM. hit rate 0.29% among 330,000. MIN6 cells proliferation, ATPlite luminescence, 48 h; cells starved in 0.2% serum; 100% = growth in 10% serum;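 active means compounds whose signal lies at least 3.5 SD above the mean of all wells on their plate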
# A number is an active result; - = inactive; . = no result given. An excerpt weighted towards active compounds, which were near 5.4% of everything screened.
SMILES,SMARCA2 act,JMJD2C inh,ALR H2O2 inh,Granule exo inh,PfM18AAP inh,MIN6 prolif
O=C(O)c1ccccc1Nc1ccc(OC(F)F)cc1,-,-,99.6,-,-,-
O=C(NCc1ccccc1C(F)(F)F)c1cccc2c1C(=O)c1ccc(N3CCOCC3)cc1S2(=O)=O,-,-,-,-,.,-
Nc1nc(=S)c2ncn([C@@H]3O[C@H](CO)[C@@H](O)[C@H]3O)c2[nH]1,-,.,-,-,.,-
CC(NCc1ccc(OCc2ccc(Cl)cc2)cc1)C(O)c1ccccc1 (configuration not stated),-,-,-,67,-,-
Cc1cccc(NC(=O)c2ccco2)c1C,-,-,-,-,-,-
COC(=O)C1=C(C)N(Cc2cccc(C(F)(F)F)c2)C(=NCc2cc(OC)c(OC)c(OC)c2)NC1c1ccc(F)cc1 (configuration not stated),-,.,.,.,.,.
COc1cccc(CN2CCSCC2)c1OC,-,-,.,-,-,-
Cc1cccc(-c2nc(CSCC(=O)NCc3cccs3)c(C)o2)c1,-,-,98,-,-,-
COc1ccc(N=C2C(=O)Nc3ccccc32)cc1,-,-,86,-,-,-
CN1CCCCC(NC(=O)CSc2ccccc2)C1=O (configuration not stated),-,.,.,.,.,.
O=C(c1ccccc1)n1ccc2ccc(-c3ccc4ccn(C(=O)c5ccccc5)c4c3)cc21,-,.,.,.,.,.
O=C1CC(c2ccccc2)Sc2ccccc2N1 (configuration not stated),-,-,94,-,-,-
Cc1cc2n(n1)C(c1ccc(N(C)C)cc1)Nc1ccccc1-2 (configuration not stated),-,-,-,-,-,-
CCOC(=O)N1CCN(C(=O)CSCC(=O)Nc2nc(-c3ccc(C)cc3)cs2)CC1,-,-,99.0,-,-,-
CC(C)NC(=O)/C(C#N)=C/c1cccc(NC(=O)c2ccccc2Cl)c1,-,-,-,-,-,-
COc1ccccc1NC(=O)CSc1nnc(C)o1,-,-,-,-,-,-
CC(=O)Nc1ccc(NC(=O)COC(=O)CCCc2c[nH]c3ccccc23)cc1,-,-,94.3,-,.,-
Cc1cc(N2CCCC2)ccc1NC(=O)CN1C(=O)NC2(CCCCC2)C1=O,-,-,93,-,.,-
O=C(NC(=S)Nc1cccc(F)c1)c1cccc([N+](=O)[O-])c1,-,-,-,-,-,-
O=C(Nc1cccc2c1CCCC2)c1cc(C2CCCCN2C(=O)CCCc2ccccc2)on1 (configuration not stated),-,.,.,-,.,.
Cc1ccc(NC(=O)CSc2nnc(-c3cccnc3)n2Cc2ccco2)c(C)c1,-,.,.,.,.,.
Oc1c(C(c2ccccn2)N2CCCCC2)cc(Cl)c2cccnc12 (configuration not stated),-,-,82.8,-,-,-
Cc1nc(C)c(C(=O)Nc2nc3c(C)cccc3s2)o1,-,-,-,-,-,-
CC(C)Cc1c2c([nH]c(=S)c1C#N)CCCC2,-,-,.,-,-,-
Cc1cc(C)c(O)c(-c2cc(C(=O)Nc3cccnc3)[nH]n2)c1,-,-,98,-,-,-
SMILES,SMARCA2 act,JMJD2C inh,ALR H2O2 inh,Granule exo inh,PfM18AAP inh,MIN6 prolif
Cc1c(C(=O)c2ccc(Cl)c([N+](=O)[O-])c2)c2ccccn2c1CCC#N,-,-,-,-,-,-
Cc1occc1C(=O)Nc1ccccc1C(=O)O,-,-,-,-,-,-
O=C(NC(=S)Nc1ccc([N+](=O)[O-])cc1)c1ccco1,-,.,.,-,.,.
O=C(/C=C/c1ccco1)NC(=S)Nc1ccc(C(=O)O)cc1,-,-,.,-,29.0,-
CN(C)C(=O)c1ccc(SC(=S)NCc2ccccc2)cc1,-,.,.,-,.,.
CCc1ccc(-c2nc(CSCC(=O)NCCCN3CCCC3=O)c(C)o2)cc1,-,-,99.2,-,-,-
Nc1ncnc2c1ncn2[C@@H]1O[C@H](CNCC#Cc2ccccc2)[C@@H](O)[C@H]1O,.,54,.,-,.,-
COc1ccc(-n2ccnc(SCC(=O)NC3CCCC3)c2=O)cc1,-,-,-,-,-,-
Oc1cccc(/C=N/NC(=S)Nc2cccnc2)c1O,-,-,89.7,-,-,.
CCOC(=O)c1ccoc1CSCc1ccc(C(=O)OC)o1,-,-,98.9,-,-,-
CCOC(=O)CCS(=O)(=O)c1nc(-c2ccccc2)cc(C(F)(F)F)n1,.,-,87,88,-,-
Cc1ccc(NC(=O)CCC(=O)c2cccs2)c(Br)c1,-,-,-,-,-,-
CCCc1nnc(SCC(=O)Nc2ccc(OCC)cc2)n1N,-,-,98.4,-,-,-
COc1cc(-c2cc(-c3ccc(O)cc3)nc(N)c2C#N)ccc1O,-,-,97,-,-,-
COCC(C)NC(=O)CCS(=O)(=O)c1nc(-c2ccc(OC)cc2)cc(C(F)(F)F)n1 (configuration not stated),-,-,97,78,-,-
O=C(CSc1n[nH]c(=O)n1-c1ccccc1)Nc1ccccc1,-,-,-,-,-,-
CC(=O)Nc1cccc(NC(=O)CSc2ncc(-c3ccc(Cl)cc3)n2Cc2ccco2)c1,-,-,91.5,-,-,-
Cc1ccccc1Cn1cc(COC(=O)N2CCOCC2)nn1,-,.,.,.,.,.
CS(=O)(=O)c1nsc2nc(=O)c(/C=C3\C=Nc4ccccc43)c(N)n12,-,-,90,-,-,-
CN(C)c1ccc(NS(=O)(=O)c2ccc(-c3csnn3)cc2)cc1,-,-,99,-,-,-
COCCCNC(=O)CN(Cc1ccccc1)S(=O)(=O)c1ccccc1,-,-,-,-,-,-
c1ccc(NNC2=NCCCCC2)cc1,-,-,98.7,-,-,-
Oc1ccc(/C=N/Nc2cc(N3CCOCC3)nc(N3CCOCC3)n2)cc1,-,-,100,-,-,-
CCCCN(CCCNc1ncnc2nc[nH]c12)c1ccccc1,-,-,93.4,-,-,-
S=c1[nH]nc(C2CCCCC2)n1/N=C/c1cccs1,-,-,95.6,-,-,-
COC1=C[C@H](C(=O)NCc2ccc(Br)cc2)[C@H](C)[C@@H](c2ccccc2)CC1=O,-,.,.,.,.,.
COc1cccc(N2CCN(C(=O)CCC(=O)N3CCOc4ccc(C)cc43)CC2)c1,-,-,88.8,-,-,-
Cn1c(=O)c2c(nc(N/N=C/c3cccs3)n2Cc2ccccc2)n(C)c1=O,-,-,96,-,-,-
Nc1ccc(Oc2ccccc2-c2ccccc2)cc1,-,-,99,-,.,-
O=C(NCc1ccccc1C(F)(F)F)c1cccc2c1C(=O)c1ccc(N3CCC(N4CCCCC4)CC3)cc1S2(=O)=O,19.6,.,.,-,.,.

# Assay outcomes from PubChem BioAssay.
